Source: PubChem BioAssay (NCATS)
Records with an inconclusive call do not appear. The source made the active and inactive calls. Unless noted, calls follow the shape of the dose curve; as a rule, active = well fitted curve in the direction sought with a large enough effect; inconclusive = small, poorly fitted or top-dose-only effect, or another doubt; inactive = no such curve, though single readings can be large; an effect the other way counts as inactive or inconclusive.

Columns and labels:
[1] = Cell Viability - HUV-EC-C (AID 542); conditions: HUV-EC-C endothelial cell viability, qHTS; series mostly up to 92.2 µM; also: nearly all actives have a fitted effect of over 35% in size; as to activity change, negative = cytotoxicity: % is scaled to controls: 0 for no effect and ±100 for the full control effect
Procedure, shortened: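 qHTS cytotoxicity: HUV-EC-C, 1000 cells/well, 5 hr settle, compound 40 hr 37 °C, CellTiter-Glo, luminescence. AC50 via Hill equation.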

[2] = Cell Viability - Mesenchymal (AID 546); conditions: mesenchymal cells viability, qHTS; activity change, negative = cytotoxicity: at 91.7 µM (top of the series);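 also: cells exposed to compound for 40 hours before reading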;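 as to activity change, negative = cytotoxicity: 0% = DMSO only and -100% = 100 µM tamoxifen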
Procedure, shortened: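 AC50 values reflect the drop in intracellular ATP in a human kidney mesenchymal line derived from normal glomeruli. Treatment lasts 40 hr at 37 °C in complete medium, and the signal comes from CellTiter-Glo luminescence.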

[3] = MultiTox-Fluor Cytotoxicity Assay - LYMP1-001 - Live Cells (AID 947); conditions: LYMP1-001 lymphoblastoid cells, live-cell protease fluorescence viability; series mostly up to 92.2 µM;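 as to activity change, negative = cytotoxicity: 0% = DMSO only and full inhibition = tetraoctylammonium bromide control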
[4] = MultiTox-Fluor Cytotoxicity Assay - LYMP1-003 - Dead Cells (AID 961); conditions: LYMP1-003 lymphoblastoid cells, dead-cell protease fluorescence; series mostly up to 92.2 µM; also: nearly all actives have a fitted effect of over 70% in size
Procedure, shortened: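 Dead-cell protease release, detected as bis-AAF-R110 fluorescence at 485/520 nm, was measured in LYMP1-003 cells after 16 h compound treatment at 37 C. AC50 values came from Hill-modeled qHTS curves normalized to DMSO (0%) and 15 uM tetraoctylammonium bromide (100%).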

[5] = Cell Viability - LYMP1-003 - Assay at 40 hr (AID 964); conditions: LYMP1-003 lymphoblastoid viability; series mostly up to 92.2 µM; also: nearly all actives have a fitted effect of over 60% in size
Procedure, shortened: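 Cells were seeded at 2500 per well and incubated 5 hr at 37 C. Compounds were added across a concentration series and left 40 hr at 37 C. CellTiter-Glo was added for 30 min at room temperature before luminescence reading.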

[6] = Cell Viability - LYMP2-004 (AID 966); conditions: LYMP2-004 lymphoblastoid cell viability, qHTS; series mostly up to 92.2 µM;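 also: cells exposed to compound for 24 h; nearly all actives have a fitted effect of over 65% in size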;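 as to activity change, negative = cytotoxicity: plate controls were DMSO only for no effect and tetraoctylammonium bromide control for full effect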
Procedure, shortened: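 Cells seeded 2500/well, rested 5 hr at 37 C, dosed across a concentration series, incubated 24 hr at 37 C, then CellTiter-Glo added for 30 min at room temperature and luminescence read. Hill fitting gave AC50.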

[7] = Cell Viability - LYMP2-011 (AID 969); conditions: LYMP2-011 lymphoblastoid cells viability; series mostly up to 92.2 µM; also: nearly all actives have a fitted effect of over 60% in size
Procedure, shortened: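 2500 cells/well, 5 hr 37 C; compound added, 24 hr 37 C; CellTiter-Glo 30 min RT; luminescence. qHTS concentration-response, Hill-equation AC50. Tetraoctylammonium bromide positive control.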

[8] = Cell Viability - LYMP2-013 (AID 970); conditions: LYMP2-013 lymphoblastoid cells viability; series mostly up to 92.2 µM;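 also: cells exposed to compound for 24 h at 37 °C; nearly all actives have a fitted effect of over 55% in size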
Procedure, shortened: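 qHTS; 2500 lymphoblastoid cells/well; 5 hr 37 C settle; cpd 24 hr 37 C; CellTiter-Glo, 30 min RT; luminescence. AC50 = Hill fit.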

[9] = Cell Viability - LYMP2-017 (AID 972); conditions: LYMP2-017 lymphoblastoid cell viability; series mostly up to 92.2 µM; also: nearly all actives have a fitted effect of over 55% in size; as to activity change, negative = cytotoxicity: % is scaled to controls: 0 for no effect and ±100 for the full control effect
Procedure, shortened: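 2500 cells/well, 5 h 37 C; cpd 24 h 37 C in complete medium; CellTiter-Glo, 30 min RT; luminescence (ATP). AC50 via Hill fit, qHTS.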

[10] = Cell Viability - LYMP2-019 (AID 973); conditions: LYMP2-019 lymphoblastoid cell line viability; series mostly up to 92.2 µM;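 also: cells exposed to compound for 24 h at 37 °C; nearly all actives have a fitted effect of over 55% in size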;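 as to activity change, negative = cytotoxicity: 0% = DMSO alone and full effect = 92 µM tetraoctylammonium bromide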
Procedure, shortened: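 Luminescent ATP read-out (CellTiter-Glo, 30 min room temperature) served as the viability measure after 24 hr treatment of lymphoblastoid cells at 37 C. Concentration-response data were fitted to the Hill equation for AC50.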

[11] = Cell Viability - LYMP2-023 (AID 975); conditions: LYMP2-023 lymphoblastoid cell viability; series mostly up to 92.2 µM; also: nearly all actives have a fitted effect of over 55% in size;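 as to activity change, negative = cytotoxicity: cellular ATP measured by luciferase luminescence as viability proxy; plate controls were DMSO only for no effect and 92 µM tetraoctylammonium bromide control for full effect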
Procedure, shortened: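 2500 cells/well, 5 hr 37 C; cpd 24 hr 37 C; CellTiter-Glo, 30 min RT; luminescence. qHTS conc-response, Hill fit -> AC50. Pos ctrl tetraoctylammonium bromide.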

[12] = Cell Viability - LYMP2-025 (AID 976); conditions: LYMP2-025 lymphoblastoid cell viability; series mostly up to 92.2 µM;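 also: cells exposed to compound for 24 h at 37 °C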;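 as to activity change, negative = cytotoxicity: plate controls were DMSO only for no effect and tetraoctylammonium bromide control for full effect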
Procedure, shortened: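 Seed 2500 LYMP2-025 cells/well; 5 hr at 37 C; add compound; 24 hr at 37 C; add CellTiter-Glo; 30 min RT; read luminescence. AC50 from Hill-modelled concentration-response.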

[13] = Cell Viability - LYMP2-002 (AID 977); conditions: LYMP2-002 lymphoblastoid cell viability, qHTS; series mostly up to 92.2 µM;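 also: compound exposure lasted 24 h at 37 °C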
Procedure, shortened: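 Cytotoxicity is scored as concentration-dependent loss of cellular ATP in a human lymphoblastoid line after 24 hr compound treatment at 37 C. AC50 is obtained by modelling concentration-response data with the Hill equation.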

[14] = Cell Viability - LYMP2-006 (AID 978); conditions: LYMP2-006 lymphoblastoid cell viability, qHTS; series mostly up to 92.2 µM; also: nearly all actives have a fitted effect of over 60% in size; as to activity change, negative = cytotoxicity: % is scaled to controls: 0 for no effect and ±100 for the full control effect
Procedure, shortened: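 In this cytotoxicity screen, the human lymphoblastoid line grew in complete medium with test compounds for 24 hr at 37 C. Cellular ATP served as the viability signal.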

[15] = Cell Viability - LYMP2-010 (AID 981); conditions: LYMP2-010 lymphoblastoid cell viability, qHTS; series mostly up to 92.2 µM; also: nearly all actives have a fitted effect of over 55% in size
Procedure, shortened: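 Luminescent ATP signal (CellTiter-Glo) served as the viability read-out. Cells of the human lymphoblastoid line were treated with compound over a concentration range for 24 hours at 37 C, and AC50 values came from Hill-equation modeling.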

[16] = Cell Viability - LYMP2-014 (AID 983); conditions: LYMP2-014 lymphoblastoid cells, viability qHTS; series mostly up to 92.2 µM;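 also: cells exposed to compound for 24 h at 37 °C; nearly all actives have a fitted effect of over 50% in size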;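 as to activity change, negative = cytotoxicity: plate controls were DMSO only for no effect and 92 µM tetraoctylammonium bromide for full effect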
Procedure, shortened: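 Luminescent ATP signal (CellTiter-Glo, 30 min at room temperature) serves as the viability read-out after 24 hr compound exposure at 37 C. Cells were seeded at 2500 per well and settled 5 hr beforehand.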

[17] = Cell Viability - LYMP2-026 (AID 989); conditions: LYMP2-026 lymphoblastoid cell viability, qHTS; series mostly up to 92.2 µM;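 also: cells exposed to compound for 24 h at 37 °C; nearly all actives have a fitted effect of over 50% in size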
Procedure, shortened: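 Luminescent ATP signal (CellTiter-Glo, 30 min room temperature) measures viable lymphoblastoid cells after 24 hr compound treatment at 37 C. Decreased ATP reflects acute toxicity; AC50 values come from Hill-equation modeling.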

[18] = Cell Viability - LYMP1-002 - Assay at 40 hr (AID 994); conditions: LYMP1-002 lymphoblastoid cell viability; series mostly up to 92.2 µM; also: nearly all actives have a fitted effect of over 60% in size
Procedure, shortened: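 Luminescent ATP signal served as the viability readout, with decreases taken as toxicity. Cells were treated with compounds across a concentration range for 40 hours at 37 C, and AC50 values came from standard Hill modeling.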

[19] = target: Voltage-gated inwardly rectifying potassium channel KCNH2 (Homo sapiens) (UniProt Q12809); assay: qHTS Assay for Small Molecule Inhibitors of the Human hERG Channel Activity (AID 588834); conditions: U2OS BacMam hERG, FluxOR thallium flux fluorescence; series mostly up to 92.2 µM;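 also: lower thallium flux fluorescence means stronger hERG block; nearly all actives have a fitted effect of over 50% in size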
Sequence of Voltage-gated inwardly rectifying potassium channel KCNH2 (Homo sapiens) (Q12809 whole entry, looked up): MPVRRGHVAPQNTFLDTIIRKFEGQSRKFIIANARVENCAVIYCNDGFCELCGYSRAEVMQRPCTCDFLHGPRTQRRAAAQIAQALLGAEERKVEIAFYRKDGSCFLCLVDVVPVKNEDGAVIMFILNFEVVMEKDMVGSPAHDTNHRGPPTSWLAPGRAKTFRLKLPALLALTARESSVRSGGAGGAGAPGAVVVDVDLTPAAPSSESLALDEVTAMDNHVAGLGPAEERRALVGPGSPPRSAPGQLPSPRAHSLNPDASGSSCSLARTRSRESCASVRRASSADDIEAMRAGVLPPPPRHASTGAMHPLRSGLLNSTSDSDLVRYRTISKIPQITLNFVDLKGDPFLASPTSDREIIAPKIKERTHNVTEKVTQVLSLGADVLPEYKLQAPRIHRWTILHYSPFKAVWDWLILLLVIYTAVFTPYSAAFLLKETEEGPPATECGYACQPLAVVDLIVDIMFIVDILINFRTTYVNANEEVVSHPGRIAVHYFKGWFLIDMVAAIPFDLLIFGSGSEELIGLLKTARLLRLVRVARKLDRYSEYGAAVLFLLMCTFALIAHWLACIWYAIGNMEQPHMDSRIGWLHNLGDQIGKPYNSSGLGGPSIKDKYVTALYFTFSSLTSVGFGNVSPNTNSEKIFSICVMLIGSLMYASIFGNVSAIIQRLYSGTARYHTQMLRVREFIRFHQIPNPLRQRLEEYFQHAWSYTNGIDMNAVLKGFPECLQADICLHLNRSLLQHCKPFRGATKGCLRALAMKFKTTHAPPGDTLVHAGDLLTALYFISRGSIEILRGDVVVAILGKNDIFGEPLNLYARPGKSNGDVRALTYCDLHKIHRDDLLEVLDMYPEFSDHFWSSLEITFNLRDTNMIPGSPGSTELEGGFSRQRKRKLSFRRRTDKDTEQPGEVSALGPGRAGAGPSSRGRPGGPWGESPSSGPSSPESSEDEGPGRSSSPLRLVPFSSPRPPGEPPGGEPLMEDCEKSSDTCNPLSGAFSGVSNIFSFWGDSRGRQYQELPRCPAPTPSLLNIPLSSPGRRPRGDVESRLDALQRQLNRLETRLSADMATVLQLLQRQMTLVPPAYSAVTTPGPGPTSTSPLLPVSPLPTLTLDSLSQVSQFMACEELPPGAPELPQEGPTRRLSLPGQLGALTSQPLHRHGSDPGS
Procedure, shortened: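 Blockade is seen as reduced FluxOR thallium-flux fluorescence in U2OS cells expressing hERG from a BacMam construct, in Opti-MEM with 2% FCS. Concentration-response data fitted to the Hill equation for AC50.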

[20] = qHTS assay for small molecule disruptors of the mitochondrial membrane potential - 5 hr assay (AID 651755; calls by dose curve; also: nearly all actives have a fitted effect of over 40% in size); conditions: JC-1-type ratio dye; series mostly up to 92.2 µM
Procedure, shortened: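 HepG2, 2,000 cells/well, overnight attach; cpd or DMSO 5 hr, 37C/5% CO2; Mito-MPS 30 min 37C; fluor 490/535 + 540/590 nm.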
Potency is read from the fitted curve at half-maximal effect.

Cc1cccc(O)c1C
inactive: Potency [1] | Potency [2] | Potency [3] | Potency [4] | Potency [5] | Potency [6] | Potency [7] | Potency [8] | Potency [9] | Potency [10] | Potency [11] | Potency [12] | Potency [13] | Potency [14] | Potency [15] | Potency [16] | Potency [17] | Potency [18] | Potency [19] | Potency [20]

ClC1=C(Cl)C(Cl)(Cl)C(Cl)=C1Cl
inactive: Potency [1] | Potency [2] | Potency [3] | Potency [4] | Potency [5] | Potency [6] | Potency [18] | Potency [20]

CCCCCC/C(C=O)=C\c1ccccc1
inactive: Potency [1] | Potency [2] | Potency [3] | Potency [4] | Potency [5] | Potency [6] | Potency [7] | Potency [8] | Potency [9] | Potency [10] | Potency [11] | Potency [12] | Potency [13] | Potency [14] | Potency [15] | Potency [16] | Potency [17] | Potency [18] | Potency [20]

CN1[C@H]2CC(OC(=O)[C@H](CO)c3ccccc3)C[C@H]1[C@H]1O[C@H]12 (stereo not given in full)
inactive: Potency [1] | Potency [2] | Potency [4] | Potency [5] | Potency [6] | Potency [7] | Potency [8] | Potency [9] | Potency [10] | Potency [11] | Potency [12] | Potency [13] | Potency [14] | Potency [15] | Potency [16] | Potency [17] | Potency [18] | Potency [20]

O=C(/C=C/c1ccc(O)c(O)c1)OC1C[C@](O)(C(=O)O)C[C@@H](O)[C@H]1O (stereo not given in full)
inactive: Potency [1] | Potency [2] | Potency [3] | Potency [4] | Potency [5] | Potency [6] | Potency [7] | Potency [8] | Potency [9] | Potency [10] | Potency [11] | Potency [12] | Potency [13] | Potency [14] | Potency [15] | Potency [16] | Potency [17] | Potency [18] | Potency [19] | Potency [20]

C=CC(=O)OCC(CO)(COC(=O)C=C)COC(=O)C=C
active: Potency [1] 50.1 µM | activity change, negative = cytotoxicity [2] -91.9%
inactive: Potency [19]

CCCCCCCC[N+](CCCCCCCC)(CCCCCCCC)CCCCCCCC
active: Potency [1] 12.6 µM | Potency [2] 10 µM | Potency [3] 10 µM | Potency [4] 10 µM | Potency [5] 3.16 µM | Potency [6] 7.94 µM | Potency [7] 6.31 µM | Potency [8] 7.94 µM | Potency [9] 7.94 µM | Potency [10] 7.94 µM | Potency [11] 7.94 µM | Potency [12] 12.6 µM | Potency [13] 7.94 µM | Potency [14] 5.01 µM | Potency [15] 3.16 µM | Potency [16] 6.31 µM | Potency [17] 7.94 µM | Potency [18] 3.98 µM | Potency [19] 0.355 µM | Potency [20] 2.66 µM

CNc1ccc(O)cc1
inactive: Potency [19]
active: Potency [2] 31.6 µM | Potency [3] 31.6 µM | Potency [4] 12.6 µM | Potency [5] 25.1 µM | Potency [6] 5.01 µM | Potency [7] 6.31 µM | Potency [8] 6.31 µM | Potency [9] 3.98 µM | Potency [10] 3.98 µM | Potency [11] 7.94 µM | Potency [12] 10 µM | Potency [13] 10 µM | Potency [14] 12.6 µM | Potency [15] 3.16 µM | Potency [16] 6.31 µM | Potency [17] 7.94 µM | Potency [18] 25.1 µM

O=C=Nc1ccc(Cc2ccc(N=C=O)cc2)cc1
inactive: Potency [1] | Potency [2] | Potency [3] | Potency [4] | Potency [5] | Potency [6] | Potency [7] | Potency [8] | Potency [9] | Potency [10] | Potency [11] | Potency [12] | Potency [13] | Potency [14] | Potency [15] | Potency [16] | Potency [17] | Potency [18] | Potency [20]

CC/C(=C(\c1ccccc1)c1ccc(OCCN(C)C)cc1)c1ccc(O)cc1
active: Potency [1] 31.6 µM | Potency [2] 31.6 µM
inactive: Potency [20]

C/C=C1\C(=O)C[C@H]2[C@@H]3CCC4=CC(=O)CC[C@]4(C)[C@H]3CC[C@]12C
inactive: Potency [2] | Potency [3] | Potency [11] | Potency [12] | Potency [13] | Potency [17] | Potency [20]
active: Potency [19] 35.5 µM

O=C(OCC(COC(=O)c1ccccc1)(COC(=O)c1ccccc1)COC(=O)c1ccccc1)c1ccccc1
inactive: Potency [1] | Potency [2] | Potency [3] | Potency [4] | Potency [5] | Potency [6] | Potency [7] | Potency [8] | Potency [9] | Potency [10] | Potency [11] | Potency [12] | Potency [13] | Potency [14] | Potency [15] | Potency [16] | Potency [17] | Potency [18] | Potency [19]

c1ccc2c(c1)ccc1cc3c(ccc4ccccc43)cc12
inactive: Potency [1] | Potency [2] | Potency [3] | Potency [4] | Potency [5] | Potency [6] | Potency [7] | Potency [8] | Potency [9] | Potency [10] | Potency [11] | Potency [12] | Potency [13] | Potency [14] | Potency [15] | Potency [16] | Potency [17] | Potency [18] | Potency [19]

CN(C)c1ccc(C2(c3ccc(N(C)C)cc3)OC(=O)c3cc(N(C)C)ccc32)cc1
inactive: Potency [1] | Potency [2] | Potency [3] | Potency [4] | Potency [5] | Potency [6] | Potency [7] | Potency [8] | Potency [9] | Potency [10] | Potency [11] | Potency [12] | Potency [13] | Potency [14] | Potency [15] | Potency [16] | Potency [17] | Potency [18]

CO[C@H]1/C=C/O[C@@]2(C)Oc3c(C)c(O)c4c(O)c(c5c(c4c3C2=O)NC2(CCN(CC(C)C)CC2)N=5)=NC(=O)/C(C)=C\C=C\[C@H](C)[C@H](O)[C@@H](C)[C@@H](O)[C@@H](C)[C@H](OC(C)=O)[C@@H]1C
inactive: Potency [3] | Potency [4] | Potency [6] | Potency [10] | Potency [11] | Potency [12] | Potency [13] | Potency [16] | Potency [19] | Potency [20]

c1cc(OCC2CO2)cc(OCC2CO2)c1 (stereo not given)
inactive: Potency [5] | Potency [19] | Potency [20]
